The list is not random: actives were taken first. Their share in the collection is about 5.2%.
PLK1 PBD inh: inhibitors of human PLK1 polo-box domain binding; P53350; Plk1 PBD binding of FITC phosphopeptide, fluorescence polarization; Potency, µM, actives largely listed as inhibitors; hit rate 2.8% among 360,000; also: series mostly up to about 57 µM; nearly all actives have a fitted effect of over 65% in size
IDH1 R132H inh: blocks human mutant IDH1 R132H enzyme; Potency, µM (highest dose often 76.6 µM), actives largely listed as inhibitors; O75874; hit rate 0.093% among 390,000; IDH1-R132H enzyme, NADPH consumption, diaphorase/resazurin fluorescence; also: nearly all actives have a fitted effect of over 65% in size
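IDH1-R132H (0.5 ug/mL) preincubated 30 min with compound, then NADPH (0.016 mM) and alpha-KG (2 mM) added; 80 min at RT, pH 7.5. Remaining NADPH coupled via diaphorase/resazurin to fluorescence (540/590 nm); concentration-response curves normalized to no-enzyme control.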
TrxR1 inh: rat TrxR1 inhibition | AID 588453 | recombinant rTrxR1, NADPH fluorescence consumption, selenite substrate | hit rate 1% among 390,000 | O89049 | Potency, µM (top dose mostly 114 µM), actives largely listed as inhibitors; also: nearly all actives have a fitted effect of over 65% in size
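Rat TrxR1 (90 nM in the dispensed reagent) was pre-reduced with 400 uM NADPH for 5 min at room temperature, then incubated with compound for 15 min. After 400 uM selenite was added, NADPH fluorescence (Ex 340/Em 450 nm) was followed for 8 min.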
VDR inhibitor: vitamin D3 receptor (human) inhibition. VDR-SRC2-3 peptide fluorescence polarization, 2 h. hit rate 0.93% among 400,000. P11473. Potency, µM, most hits filed as inhibitors. AID 504847
Target sequence (P11473 whole entry, looked up): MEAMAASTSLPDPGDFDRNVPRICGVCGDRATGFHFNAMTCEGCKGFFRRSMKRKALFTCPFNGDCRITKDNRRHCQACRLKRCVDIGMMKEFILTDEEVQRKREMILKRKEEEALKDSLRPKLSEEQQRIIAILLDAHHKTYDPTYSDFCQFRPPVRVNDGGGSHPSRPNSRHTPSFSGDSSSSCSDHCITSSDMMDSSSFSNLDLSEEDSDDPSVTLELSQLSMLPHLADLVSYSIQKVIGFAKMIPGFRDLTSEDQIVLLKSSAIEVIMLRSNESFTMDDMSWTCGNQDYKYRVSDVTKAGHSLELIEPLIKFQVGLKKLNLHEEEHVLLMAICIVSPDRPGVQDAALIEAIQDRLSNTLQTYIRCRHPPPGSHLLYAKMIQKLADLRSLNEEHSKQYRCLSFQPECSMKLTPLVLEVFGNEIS
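Measured by FP: displacement of SRC2-3 coactivator peptide from VDR by library compounds, following a two-hour ambient incubation.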
TrxR1 substrate: substrates of rat thioredoxin reductase 1; O89049; Potency, µM (series often up to 114 µM); purified TrxR1 substrate turnover, NADPH consumption readout; hit rate 0.01% among 390,000; also: nearly all actives have a fitted effect of over 50% in size
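Rat TrxR1, dispensed at 90 nM, was prereduced with 400 uM NADPH (final) for 5 min at ~22 deg C, then incubated with compound 15 min before 400 uM selenite. A first-read NADPH fluorescence drop versus no-compound background flagged substrates.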
Sfp PPTase inh: blocks B. subtilis Sfp PPTase activity; Potency, µM, actives largely listed as inhibitors; hit rate 3.5% among 310,000; Q9F4F7; Biochemical Sfp PPTase activity, qHTS; AID 1490;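 also: the enzyme is Sfp with the accession as filed and its product quenches rhodamine fluorescence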
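Fluorescence-quenching assay: 15 nM Sfp-PPTase preincubated 15 min at room temperature with compound, then 5 uM rhodamine-CoA and 12.5 uM BHQ-2-labelled YbbR peptide added. Fluorescence (ex 525/em 598 nm) read at start and after 30 min; difference gives rate.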
Numbers stand for hits; n = inactive; u = inconclusive; x = not tested or not shown; [ ] = dose if it differs, or a comment. Calls follow the shape of the dose curve; as a rule, active = well fitted curve in the direction sought with a large enough effect; inconclusive = small, poorly fitted or top-dose-only effect, or another doubt; inactive = no such curve, though single readings can be large; an effect the other way counts as inactive or inconclusive.

SMILES	PLK1 PBD inh	IDH1 R132H inh	TrxR1 inh	VDR inhibitor	TrxR1 substrate	Sfp PPTase inh
Oc1ccc(CNc2ccc(F)cc2)c2cccnc12	3.4µM	n	0.63µM	u	n	n
CCCN(Cc1cc2cc(C)ccc2[nH]c1=O)C(=O)c1ccccn1	19µM	n	n	u	n	n
Cc1csc(/C(=N/OC(=O)c2ccco2)C(N)=O)n1	u	n	11µM	n	n	u
CC1(C)Cc2c(sc3ncn4c(=S)[nH]nc4c23)CO1	29.9µM	n	n	u	n	44.7µM
CN1/C(=C/C(=O)CSc2ccccc2C(=O)O)C(C)(C)c2ccccc21	n	n	n	n	n	89.1µM
CC1=CC(C)(C)N(C(=O)CCl)c2cc(C)ccc21	n	n	n	n	n	n
CC(NC(=O)/C(C#N)=C/c1cccs1)c1ccccc1 (stereo not drawn)	n	n	n	n	n	n
CSc1nnc(Cn2c(=O)sc3ccccc32)n1C	n	n	n	n	n	n
Cc1ccc(C(=O)OCC(=O)Nc2cccc(Cl)c2C)c(O)c1	n	n	n	n	n	n
COc1cc([N+](=O)[O-])c2ncsc2c1	n	n	n	n	n	u
CC[C@H](C)[C@H](NC(=O)[C@H](Cc1ccccc1)NC(=O)[C@H](CCC(=O)O)NC(=O)[C@H](CCCCN)NC(=O)[C@H](C)NC(=O)[C@H](C)NC(=O)[C@H](CCC(N)=O)NC(=O)CNC(=O)[C@H](CCC(=O)O)NC(=O)[C@H](CC(C)C)NC(=O)[C@H](Cc1ccc(O)cc1)NC(=O)[C@H](CO)NC(=O)[C@H](CO)NC(=O)[C@@H](NC(=O)[C@H](CC(=O)O)NC(=O)[C@H](CO)NC(=O)[C@@H](NC(=O)[C@H](Cc1ccccc1)NC(=O)[C@@H](NC(=O)CNC(=O)[C@H](CCC(=O)O)NC(=O)[C@H](C)NC(=O)[C@@H](N)Cc1cnc[nH]1)[C@@H](C)O)[C@@H](C)O)C(C)C)C(=O)N[C@@H](C)C(=O)N[C@@H](Cc1c[nH]c2ccccc12)C(=O)N[C@@H](CC(C)C)C(=O)N[C@H](C(=O)N[C@@H](CCCCN)C(N)=O)C(C)C	x	x	x	n	x	n
Cc1cccc(NC(=O)CS(=O)(=O)c2cn(CC(=O)N3CCOCC3)c3ccccc23)c1	n	n	n	n	n	n
C1=Cc2ccccc2/C1=C\c1ccc(/C=C2\C=Cc3ccccc32)cc1	x	x	n	x	n	x
C/C=C\C=C/C(=O)Nc1cccc(C2=NOC3(C2)C[C@@H](C(N)=O)N(C(=O)COc2ccc(Cl)cc2)C3)c1 (stereo partly drawn)	u	n	5.6µM	u	n	20µM
COc1cc(C=CC(=O)c2ccccc2)cc(OC)c1OC	n	x	x	x	x	x
CC1CCN(C(=S)c2ccc(O)cc2)CC1	u	n	n	n	n	56µM
O=C1NC(=S)S/C1=C\c1ccc(SCc2ccco2)o1	2.99µM	n	8.91µM	44.7µM	n	20µM
CCN(CC)CC#CCC(O)(c1ccccc1)C1CCCCC1 (stereo not drawn)	n	n	n	n	n	n
CC(=O)N(C)Cc1ccc(C(=O)CCl)cc1	5.32µM	n	n	n	n	79.4µM
O=C(/C=C/c1ccccc1)Nc1cccnc1Cl	n	n	n	n	n	n
CC1(C)Cc2c(C#N)c(NCCO)nc(-c3ccco3)c2CO1	n	n	n	n	n	16µM
CC(=O)C1=C(O)C(=O)N(c2ccc(C)cc2)C1c1ccc([N+](=O)[O-])cc1 (stereo not drawn)	26.7µM	n	n	n	n	u
COC(=O)c1sccc1NC(=O)/C=C/c1c(Cl)cccc1Cl	n	n	n	n	n	39.8µM
COc1ccc2c(c1)Cc1sc(NC(=O)c3cccc(F)c3)nc1-2	x	n	n	n	n	x
COc1ccc(N(CC(=O)N/N=C/c2ccc3c(c2)OCO3)S(=O)(=O)c2ccc(NC(C)=O)cc2)cc1	27µM	n	n	n	n	n
SMILES	PLK1 PBD inh	IDH1 R132H inh	TrxR1 inh	VDR inhibitor	TrxR1 substrate	Sfp PPTase inh
Cc1cc2nc(CO)[nH]c2cc1C	n	n	n[2.29 µM]	n	n	n
CC(C)c1ccccc1NC(=O)CNCCc1ccc(C(F)(F)F)cc1	n	n	n	n	n	79µM
OC(c1ccccc1)C(Nc1ccccn1)c1ccccc1 (stereo not drawn)	n	n	n	n	n	x
COc1ccc2ccccc2c1C1CC(=O)N2CN(C)CSC2=C1C#N (stereo not drawn)	7.5µM	n	u	25µM	n	7.9µM
CC(C)CN1CCN(Cc2ccc3ncccc3c2)CC1CCO (stereo not drawn)	n	n	n	n	n	n
O=C(Nc1ccc(N2CCOCC2)c2nonc12)C1CCCC1	19µM	n	n	n	n	u
COc1ccc(N2CCN(CC(=O)NCc3ccc(Cl)cc3)CC2)cc1	15µM	n	n	n	n	n
CCOC(=O)N1CCN(C(=O)c2cccc(N3C(=O)NC4CC3(C)Oc3ccc(Cl)cc34)c2)CC1 (stereo not drawn)	n	n	n	n	n	n
Cc1cc2c(c(=O)n1Cc1cccnc1)C(Cc1ccccc1)C(C#N)=C(N)O2 (stereo not drawn)	n	n	n	n	n	n
CCOc1ncccc1C(=O)Nc1ccc(Cl)cc1	11µM	n	n	u	n	n
O=C1/C(=C\c2cc(Br)cc(Br)c2O)SC(=S)N1Cc1ccccc1	9.5µM	n	n	50µM	n	63µM
CC(NC(=O)/C=C/c1ccco1)c1nc2ccccc2n1Cc1ccccc1F (stereo not drawn)	n	n	50µM	n	n	u
CCOc1cc(C(=O)NCCc2ccc(S(N)(=O)=O)cc2)cc(OCC)c1OCC	30µM	n	n	n	n	n
CCOC(=O)CC(NC(=O)c1cc2cccc(OC)c2oc1=O)c1cccc([N+](=O)[O-])c1 (stereo not drawn)	n	n	n	u	n	50.1µM
c1coc(-c2nnc(-c3ccco3)nn2)c1	n	n	u	89.1µM	n	n
O=c1c2ccccc2nc(-c2ccco2)n1/N=C/c1ccccc1O	n	n	n	n	n	n
Cc1ccc(NCCC(=O)c2ccc(Cl)cc2)cc1C	n	n	50µM	n	n	n
O=C(NN1C(=O)/C(=C/C=C/c2ccccc2)SC1=S)c1ccncc1	u	n	n	u	n	n
CC(C)(C)c1cc[n+](-c2nc([O-])sc2C=O)cc1	n	n	n	n	n	n
CCOC(=O)c1ccc(N2C(=O)CC(N(C)CCc3ccc(OC)c(OC)c3)C2=O)cc1 (stereo not drawn)	n	n	n	n	n	n
COc1cccc(N2C(=O)[C@H]3C(C(=O)c4cnccn4)=NN[C@H]3C2=O)c1	n	n	n	n	n	79µM
COc1ccc(NC(=O)c2ccccc2Sc2ccc(NC(C)=O)nc2)cc1	n	n	n	n	n	n
COc1cccc(/C=C2/SC(=S)N(CCC(=O)N3CCOCC3)C2=O)c1	30µM	n	n	n	n	n
O=C(c1noc2c1CCc1ccccc1-2)N1CCCc2ccccc21	n	n	n	n	n	n
O=C1N=C(N2CCCC2C(=O)O)S/C1=C\c1ccco1 (stereo not drawn)	3.36µM	n	u	u	n	n
CC(=O)N1CCC2(CC1)CCN(C(=O)Nc1cccc(C#N)c1)CC2	x	x	x	n	x	n
CCc1ccc(C(=O)c2cn(CC(=O)Nc3cc(OC)ccc3OC)c3ccc(C)cc3c2=O)cc1	x	n	n	n	n	x
COC(=O)C(N)CS (stereo not drawn)	x	x	x	18µM	x	n
CCOC(=O)c1c(-c2ccc(OCC)cc2)csc1NC(=O)CCN1C(=O)c2ccccc2C1=O	x	x	x	x	x	n
CCCCC(CC)C(=O)Nc1ccc(C)c(O)c1 (stereo not drawn)	30µM	n	n	u	n	n
